These results are taken from PubChem BioAssay AID540364 (The Scripps Research Institute Molecular Screening Center, 2011).

Out of some 360,000 compounds screened, about 2,000 (0.56%) were called active. The full list was thinned out, with actives kept by preference. Unmarked numbers belong to inactive results.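 The calls were made as follows: active = activation above the average of all compounds screened plus 3 SD, cutoff fixed separately per campaign (cut at about 7.5% in these data); inactive = the rest.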

The assay in a line: FXN promoter activators, primary screen, cell-based, luciferase luminescence, HEK293 lucGAA850 (AID 540364).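 Also: 0% = DMSO wells and 100% = 10 µM SAHA wells.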 The following applies: HEK293 lucGAA850 FXN promoter luciferase reporter, 24 h; at 6 µM; hits give high values. On the technique in general: Reporter assays use an easily measured gene product as a stand-in for the process of interest.
In the case of `O=C1C2(Cl)C3(Cl)C4(Cl)C(Cl)(Cl)C5(Cl)C3(Cl)C1(Cl)C5(Cl)C24Cl` (stereo not given), the activation is 9.58% (active).

Consider `CCN(CC)P(=O)(Oc1cccc(C)c1)N(CC)CC`, for which the activation is -1.37%.

Consider `NCC(O)c1ccc(O)cc1` (stereo not given), for which the activation is 2.36%.

In the case of `CN1CCN(C(=O)COc2ccc(C(C)(C)C)cc2Br)CC1`, the activation is -0.38%.

As to `CC(C)(C)c1ccc(OC(=O)N2CCCCC2)cc1`, the activation is 8.59% (active).

Consider `COc1ccc(Br)cc1CNCCc1cccc(Cl)c1`, for which the activation is -0.31%.

For `O=C(Nc1cccc(OC(=O)N2CCCCC2)c1)N1CCOCC1`, the activation is -1.14%.

As to `CC(=C1C(=O)c2ccccc2C1=O)N1CCN(CCN=Cc2c(O)n(C)c(=O)n(C)c2=O)CC1`, the activation was 1.17%.

On to `O=C(c1cc2nc(-c3ccccc3)cc(-c3ccccc3)n2n1)N1CCC2(CC1)OCCO2`, for which the activation was -0.55%.

Turning to `COc1ccc(-n2c(-c3ccccc3)nc3ccccc3c2=O)cc1`, the activation is 0.96%.
